Paper PMC12136788
Residue numbers refer to the chain shown, from its start. Over roughly 5,800 sequences, “enrichment r” has its median near 0.54; the highest 2% begin near 16. The full list was thinned out, with the highest values kept by preference.

B1: chr10:16593140:16593241:-|3pUTR|ENSG00000148484|unk|total|mutant (ssRNA)
RNA: GGGAGUUCUACAGUCCGACGAUCUUAUUUUUCUUUUCACUCUCUUUCUAAUGCUUCCCACCUUACCUUUCCGAUUCUUUUGCCCGGUGGGAGAUUGUUAUAAGGUCUUUAAACCAUUUCCAUUUGUUUCUUUAACAUUACCAACAACAGAGGAUUGAGCAUCA
B2: chr5:72207278:72207408:+|3pUTR|ENSG00000131711|msi1_unk|FALSE|overlapping (ssRNA)
RNA: GGGAGUUCUACAGUCCGACGAUCAGAGAACAAUGACCUCAUUUUAUUUUCUAUGUUAGUUAUUUAUUUCAAAAUUAACAUUUUAGUUGAUUUUUGUCUGAUAAGUCUAUGUUUUGCACUGCUAACUAUGAUGAGGGUUUAAAACAACAGAGGAUUGAGCAUCA
B3: chr7:137014887:137014989:+|CDS|ENSG00000181072|unk|FALSE|unique (ssRNA)
RNA: GGGAGUUCUACAGUCCGACGAUCGCUACUUGGCUACUGAUUAGAGAACGCAAAAUGAAUAACUCAACAAACUCCUCUAACAAUAGCCUGGCUCUUACAAGUCCUUAUAAGACAUUUGAAGUGGUGUUUAUUGUCCUGGUGGCUCAACAGAGGAUUGAGCAUCA
B4: chr1:204554719:204554820:+|3pUTR|ENSG00000198625|unk|FALSE|unique (ssRNA)
RNA: GGGAGUUCUACAGUCCGACGAUCAAGUACUUUCUUUUGACAGAAAUUUUCAUUCUGCUUGCCAUUGCUAUAUUCUCCCUUUAUAGGAGCCAUUGGAUUUCUUUCCUUUUGUGGGAAAUGUCCCAUUAGCAUUUUCAGAUCUUUCAACAGAGGAUUGAGCAUCA
B5: chr6:117694021:117694122:+|CDS|ENSG00000153989|msi1|total|mutant (ssRNA)
RNA: GGGAGUUCUACAGUCCGACGAUCGCUGUCUCCGGAAGAUGGAAAAGCAGAUAUUGUAAGAGCUGCUCAGGACUUUUGCCAGUCCGCCGCCCAGAAGCAAAAGAGACCCACAGAUUUGGAUGCCGAUACGUCCGCCAGUUUACUCAACAGAGGAUUGAGCAUCA
B6: chr12:76028832:76028933:-|3pUTR|ENSG00000139289|msi1|FALSE|unique (ssRNA)
RNA: GGGAGUUCUACAGUCCGACGAUCAAAGGAAAAGACUGGAUAAACACAGGAUUUUCAGUAAGAAAACAACCCCAGUCUUGUCUUAGAAGCCACUUGUUGAGGAGUCUGUUGGGGGAAAAAAGAGGAUAUGCUUUUAAAGGUAGACAACAGAGGAUUGAGCAUCA
B7: chrX:120258281:120258382:+|3pUTR|ENSG00000177485|msi1|FALSE|bound_elsewhere (ssRNA)
RNA: GGGAGUUCUACAGUCCGACGAUCUGUACAAUCUUCCCUGUCAUGACUUUAAGUUCUACUUUUCAUUAACCAUGGCCUGAUAUUAGUUCUUAGAGCUUCUUGUGGCAAAAAUAAAAUGAUUUAAUUCUGAUGUUUGAGUGCGUGCAACAGAGGAUUGAGCAUCA
B8: chr6:105096826:105097152:-|3pUTR|ENSG00000112276|msi1|FALSE|unique (ssRNA)
RNA: GGGAGUUCUACAGUCCGACGAUCACUUGCAACCUAGUUUUAAAAUACAUGAGGAUUUUAUGAAAGCUUUAUACAGACAUUUAUAGGAAACUCAUUCUUUGAUUUUAGGUGCCAUUUAAAUUGAUAACACUUACUUUAUAAAAACAACAGAGGAUUGAGCAUCA
B9: chr8:41263181:41263319:-|3pUTR|ENSG00000104332|msi1|total|mutant (ssRNA)
RNA: GGGAGUUCUACAGUCCGACGAUCCUUAAGUGAUUUGCCUGUAAUUUUGGAUGAUUAAAAAAUGUGUAUAUAUAUCCGCUAAUCCGAAAUAUUCUACUUCUCUGUUGUCAAACUGAAAUUCAGAGCAAGUUCCUGAGUGCGUGGCAACAGAGGAUUGAGCAUCA
B10: chr10:17237356:17237519:+|3pUTR|ENSG00000026025|msi1_unk|total|mutant (ssRNA)
RNA: GGGAGUUCUACAGUCCGACGAUCAGACCGAUUUGGAACCGGAAUAAGCUCCCGUUCUUAACAACCGACACUCCUACAAGAUUCCGAAAAAAGUUUACAACAUAAUCCCGUUUACAGAAAAAUCUUGUGCCCGAAUACUUUUUACAACAGAGGAUUGAGCAUCA
B11: chr8:41263181:41263319:-|3pUTR|ENSG00000104332|msi1|FALSE|unique (ssRNA)
RNA: B9 RNA with C75U, C76A, C83U, C84A
B12: chr10:17237356:17237519:+|3pUTR|ENSG00000026025|msi1_unk|FALSE|overlapping (ssRNA)
RNA: GGGAGUUCUACAGUCCGACGAUCAGAUAGAUUUGGAAUAGGAAUAAGCUCUAGUUCUUAACAACCGACACUCCUACAAGAUUUAGAAAAAAGUUUACAACAUAAUCUAGUUUACAGAAAAAUCUUGUGCUAGAAUACUUUUUACAACAGAGGAUUGAGCAUCA
B13: chr6:117694021:117694122:+|CDS|ENSG00000153989|msi1|FALSE|unique (ssRNA)
RNA: B5 RNA with C83U, C84A, C86U, C87A, C122U, C123A, C131U, C132A
B14: chr1:62654060:62654161:-|CDS|ENSG00000116641|unk|FALSE|unique (ssRNA)
RNA: GGGAGUUCUACAGUCCGACGAUCCUUGUUUUCUACCCAUCUCUUAUCCCAACUUUUUACAAAGGUGCCCCUUACCGAAGCAGUAGAUCCAGUGGAUUUGGAAGAUUACCUCAUUACUCAUCCUUUGGCUGUGGAUUCUGGGCCCAACAGAGGAUUGAGCAUCA

What follows are binders tested against MSI1 full-length (mouse, UniProt Q61474 1-362) (assay: nsRBNS (natural sequence RNA bind-n-seq); RBNS binding buffer (assumed for nsRBNS): 25 mM Tris pH 7.5, 150 mM KCl, 3 mM MgCl2, 0.01% Triton X-100, 500 ug/ml BSA, 20 U/ml SUPERase-In, 4 C; UNK is unkempt and MSI1 is Musashi-1; names of the RNAs are library labels; protein concentration not given here; high values mean tight binding).
Chain of MSI1 full-length (Q61474 whole entry): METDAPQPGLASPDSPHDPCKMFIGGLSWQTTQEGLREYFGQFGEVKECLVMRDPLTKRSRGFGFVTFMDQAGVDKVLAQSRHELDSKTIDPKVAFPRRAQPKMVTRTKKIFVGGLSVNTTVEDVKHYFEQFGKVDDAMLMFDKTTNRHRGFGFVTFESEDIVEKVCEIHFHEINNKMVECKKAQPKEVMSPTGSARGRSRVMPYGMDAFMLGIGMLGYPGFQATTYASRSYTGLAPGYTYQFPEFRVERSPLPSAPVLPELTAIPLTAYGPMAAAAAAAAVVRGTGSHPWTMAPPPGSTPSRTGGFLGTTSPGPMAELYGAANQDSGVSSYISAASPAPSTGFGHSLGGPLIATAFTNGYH

Binder	binding signal [enrichment R]
B1	1.23
B2	1.11
B3	0.188
B4	0.583
B5	0.409
B6	0.854
B7	0.662
B8	1.13
B9	0.429
B10	0.307
B11	21.3
B12	20.9
B13	17.5
B14	0.626
